Results taken from PubChem BioAssay (NCI).
Compounds without any hit were thinned out: in the full panel of roughly 83,000, 20% have a hit.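 Plates (96-well) were seeded with cells, treated with compound at one concentration, and incubated for 48 hours before percent growth was determined.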 A number with no mark means an inactive call. The source made the active and inactive calls. Rule for the calls: active = growth percent below 10; inactive = the rest.

These molecules were tested on MDA-MB-435 melanoma (assay: NCI-60 one-dose screen, 48 h (100 = growth as untreated, 0 = no growth, -100 = all killed)). Settings: 10 µM unless noted.
`CC1=C(C(=O)Nc2ccccc2)C(c2cccc3ccccc23)n2c(nc3ccccc32)N1` (stereo not drawn) gave a growth of 74.4%. `COc1ccc2nc(NC(=O)c3ccc(N(C)C)cc3)sc2c1` showed a growth of 79.8%. For `C[C@H]1[C@@H](CC(=O)N[C@@H](Cc2coc3ccccc23)B(O)O)O[C@@H]2OC3(C)CC[C@H]4[C@H](C)CC[C@@H]1[C@@]24O3`, the growth was -75.8% (active). In the case of `Fc1ccc(N2CC(Cn3c(C(F)(F)F)cc4c(Cl)ncnc43)C2)c(F)c1`, the growth was 15.9%. With `Cn1cc(-c2cc(N)n3nc(-c4c[nH]c5ccc(F)cc45)cc3n2)c2cc(Br)cnc21` the growth was 78.8%. In the case of `O=C1Nc2ccc(F)cc2/C1=C/C(=O)c1cc2ccccc2oc1=O`, the growth was 103%. `O=C(CSc1nc2ccccc2c(=O)[nH]1)NNC(=O)c1ccccc1Cl` was tested, and the growth was 101%. Work on `CCCCNc1ccc2c3c(cccc13)C(=O)N(NCC(O)COc1ccc3c(C)cc(=O)oc3c1)C2=O` (stereo not drawn) yielded a growth of 72.2%. Work on `COc1cc(CNC(=O)C[C@H](C)CCC=C(C)C)ccc1OCc1cn(-c2ccccc2Cl)nn1` yielded a growth of 66.5%. With `Cc1cccc(-c2ccccc2Oc2ccc3nnc(Cl)n3n2)c1` the growth was 105%. With `CCOc1ccccc1[C@H]1C(C(=O)c2ccc(Cl)cc2)C2(N[C@@H]1c1ccccc1)C(=O)Nc1ccccc12` (stereo partly drawn) the growth was -28.3% (active). In the case of `CCc1ccccc1-c1nc(CN[C@@H]2C[C@@H]3C[C@H]([C@H]2C)C3(C)C)c(C)o1`, the growth was -79.5% (active). With `COc1cc(C=O)ccc1OC(=O)c1cc(-c2ccc(C)cc2)n(-c2ccc(S(C)(=O)=O)cc2)n1` the growth was 104%. `COC(=O)c1ccc(-c2c(-c3ccccc3)c(F)c3oc(C(=O)OC)c(N)c3c2-c2ccccc2)cc1` was tested, and the growth was 101%. `C#CCN(C)CCCOc1ccc(N(C)C(=O)c2cc(C(C)C)c(O)cc2O)cc1Cl` was tested, and the growth was 4.66% (active). In the case of `COc1c2c(c(Br)c3c1C(CCc1ccccc1)N(C)CC3)OCO2` (stereo not drawn), the growth was 13.9%. Work on `CN(C(=O)CN1C(=O)/C(=C/c2ccco2)SC1=S)C1CCS(=O)(=O)C1` (stereo not drawn) yielded a growth of 97%. Work on `COc1ccc(-c2nnc3c(/C=C/c4ccc(Br)cc4)nc4ccccc4n23)cc1` yielded a growth of 28.9%. With `CN(C)c1nc(NCCNS(=O)(=O)c2ccc(C3=Nc4c(N)nc(N)nc4NC(c4ccc(Cl)cc4)C3)cc2)nc(N2CCOCC2)n1` (stereo not drawn) the growth was 60.1%. `CC1=C(C(=O)OCc2ccccc2)C(c2cccc3ccccc23)n2c(nc3ccccc32)N1` (stereo not drawn) was tested, and the growth was -45.5% (active). Molecule `NNc1ncnc2sc3c(c12)CCN(Cc1ccccc1)C3` has a growth of 77.7%. `c1n[nH]cc1-c1nc2ccc3[nH]ncc3c2c2c1CC1(CC2)COC1` showed a growth of 30.7%. In the case of `CC[C@]12C=CCN3CC[C@]4(C(=C(C(=O)OC)C1)Nc1cc(OC)c([C@@H]5[C@H]6O[C@H]6[C@@]6(CC)CC(C(=O)OC)=C7Nc8cc(OC)ccc8[C@@]78CCN5[C@@H]68)cc14)[C@@H]32`, the growth was 57.6%. `COc1sc(/C=N/NC(=O)c2[nH]c3ccc(Br)cc3c2-c2ccccc2)cc1Br` was tested, and the growth was -26.5% (active). For `Cc1nc(Nc2ccccn2)sc1C1=NNC(c2ccccc2F)C1` (stereo not drawn), the growth was -17.9% (active). `CN1CCN(c2ccc3c4c(cccc24)C(=O)N(c2cccc(-c4nn(-c5ccccc5)cc4-c4nc5ccccc5s4)c2)C3=O)CC1` was tested, and the growth was 95.1%. In the case of `Cc1ccc2c(c1)nc(-c1ccccc1)n2CC(=O)N=Nc1c(O)[nH]c2ccc(Cl)cc12`, the growth was -14.2% (active). For `O=C(N/N=C/c1ccc(Br)o1)c1[nH]c2ccc(Br)cc2c1-c1ccccc1`, the growth was -29.1% (active). In the case of `COc1cc(/C=C/C(=O)c2ccc(S(=O)(=O)NCCNc3nc(N(C)C)nc(N4CCOCC4)n3)cc2)cc(OC)c1OC`, the growth was -56% (active). Molecule `COc1cc(/C=C/C(=O)c2cnn(-c3cc(=O)[nH]c4ccccc34)c2C)cc(OC)c1OC` has a growth of 21.1%. `Cc1ccccc1Nc1nnc(-c2c[nH]c3ccccc23)o1` was tested, and the growth was -47.2% (active). With `O=CNc1ccc(-n2cnc3cc(-c4ccc(O)cc4)ccc32)cc1` the growth was 82.8%. In the case of `C#CCN(C)CCCOc1ccc(N(CC)C(=O)c2cc(C(C)C)c(O)cc2O)cc1Cl`, the growth was -26.1% (active). `CCOC(=O)/C(F)=C/C1CC1CCc1ccc(OCC)cc1` (stereo not drawn) showed a growth of 99%. `O=C(CSc1nc2c(c(=O)[nH]1)CCCC2)Nc1ccccc1C(=O)O` gave a growth of 109%. `O=C1CCC(N2C(=O)c3cccc(NCCCCCC(=O)N4CCN(c5ccc6nc7c(nc6c5C(F)(F)F)C(=O)c5ncccc5C7=O)CC4)c3C2=O)C(=O)N1` (stereo not drawn) was tested, and the growth was -79.8% (active). In the case of `O=C(c1cc2cc(OCCCN3CCC3)ccc2[nH]1)N1C[C@@H](CCl)c2c1cc(OCc1ccccc1)c1ccccc21`, the growth was -78.8% (active). In the case of `CC(C)C[C@H](NC(=O)CNC(=O)C[C@H]1O[C@@H]2OC3(C)CC[C@H]4[C@H](C)CC[C@@H]([C@H]1C)[C@@]24O3)B(O)O`, the growth was -71.1% (active).
